High-throughput results as filed in PubChem.
SW480 rerep: inducers of DNA re-replication in SW480 colon cancer cells | Potency, µM (highest dose often 46.1 µM), inactives show top-dose re-replication activation, most hits filed as activators | hit rate 1.8% among 340,000 | AID 624297 | SW480 DNA re-replication, Hoechst DNA content imaging, 48 h; further: potency means the concentration at half of the fitted maximal effect; % of control where 0% means no effect; nearly all actives have a fitted effect of over 55% in size
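Compounds, transferred as 23 nL by pin tool, were incubated with cells for 48 hr; DNA content per nucleus was then quantified by Hoechst staining and fluorescence plate imaging.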
VP16 counter: counter-screen for ROR gamma inhibitors: Gal4-VP16 reporter; Drosophila S2 Gal4-VP16 UAS-luciferase, luminescence, 20 h; Potency, µM (series often up to 53.6 µM), without a hit: at the top dose activity, negative = inhibition, hits mostly inhibitors; hit rate 3.5% among 310,000; AID 2546;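 further: Gal4-VP16 expression switched on by copper sulfate through the metallothionein promoter; potency means the concentration at half of the fitted maximal effect; on the % scale 0 is the no-effect control and ±100 the full control effect; nearly all actives have a fitted effect of over 50% in size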
MCF10A rereplic: inducers of DNA re-replication in MCF 10A breast cells | Potency, µM (titrated, usually from 46.1 µM), inactives show top-dose activity, positive = re-replication, hits mostly activators | hit rate 2.9% among 350,000 | MCF 10A DNA re-replication, Hoechst nuclear intensity, 48 h | AID 624296; further: potency means the concentration at half of the fitted maximal effect; % of control where 0% means no effect; nearly all actives have a fitted effect of over 50% in size
IL-1B inflam inh: inhibitors of inflammasome signaling (IL-1 beta secretion); THP-1 LPS/ATP IL-1B secretion, AlphaLISA, 16 h; stronger effect = lower value; activity change, % at 57.5 µM; AID 743279; hit rate 4.7% among 360,000; in the data active means activity change below about -50%; inconclusive means mostly about -30% to -49%; further: on the % scale 0 is the no-effect control and ±100 the full control effect
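Secreted IL-1B measured by AlphaLISA bead assay after 16 h compound exposure of THP-1 cells; compounds (final up to 57.5 uM) added 1 h before LPS (250 ng/mL) and ATP (1.25 mM) stimulation; lower signal means less secretion.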
RORgamma inh: blocks mouse ROR gamma transcriptional activity; Drosophila S2 Gal4-RORgamma UAS-luciferase reporter, 20 h; P51450; AID 2551; Potency, µM (highest dose often 53.6 µM), without a hit: at the top dose activity change, negative = inhibition, actives largely listed as inhibitors; hit rate 5.4% among 310,000; further: potency means the concentration at half of the fitted maximal effect; on the % scale 0 is the no-effect control and ±100 the full control effect; nearly all actives have a fitted effect of over 60% in size
Target sequence (P51450 whole entry, looked up, the tested form may be a part): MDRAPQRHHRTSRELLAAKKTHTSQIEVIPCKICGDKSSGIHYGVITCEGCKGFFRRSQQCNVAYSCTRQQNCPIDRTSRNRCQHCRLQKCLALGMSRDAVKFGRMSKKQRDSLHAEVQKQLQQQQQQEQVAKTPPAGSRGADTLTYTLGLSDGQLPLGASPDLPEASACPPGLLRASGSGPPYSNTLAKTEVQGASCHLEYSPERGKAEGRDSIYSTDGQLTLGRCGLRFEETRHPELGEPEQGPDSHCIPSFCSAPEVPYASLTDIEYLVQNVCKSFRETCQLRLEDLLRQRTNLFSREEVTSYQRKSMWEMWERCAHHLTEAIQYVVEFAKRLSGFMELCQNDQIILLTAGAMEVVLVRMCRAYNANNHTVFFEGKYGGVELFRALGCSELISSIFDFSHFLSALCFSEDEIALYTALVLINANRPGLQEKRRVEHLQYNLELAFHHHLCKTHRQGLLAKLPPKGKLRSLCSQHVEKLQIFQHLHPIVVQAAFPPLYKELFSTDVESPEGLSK
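In this cell-based reporter format, copper sulfate (700 uM final) drives Gal4–ROR gamma fusion expression from a metallothionein promoter in Drosophila Schneider cells; compounds preincubated 1 hr, reporter read after 20 hr at ambient temperature.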
Active calls of the source: *; [ ] = dose if it differs, or a comment. Most compounds without a hit are left out; they make up all but 11% or so of the library. Unless noted, the call rests on the fitted dose curve; in most records, active means well fitted curve in the direction sought with a large enough effect; inconclusive means small, poorly fitted or top-dose-only effect, or another doubt; inactive means no such curve, though single readings can be large; an effect the other way counts as inactive or inconclusive.

Results for CN(C)/C=C1/Sc2ccccc2C1=O ?
SW480 rerep: -8%; VP16 counter: 12%; MCF10A rereplic: 11%; IL-1B inflam inh: 20; RORgamma inh: -9%

Results for CC(=O)c1ccc(NC(=S)NCCc2cccc(Cl)c2)cc1 ?
SW480 rerep: 4%; VP16 counter: inconclusive; MCF10A rereplic: -5%; IL-1B inflam inh: 45; RORgamma inh: 18µM*

How did Cc1cc(C)cc(C(=O)NC(=S)Nc2ccc(Cc3ccncc3)cc2)c1 do in these assays?
SW480 rerep: inconclusive; VP16 counter: inconclusive; MCF10A rereplic: inconclusive; IL-1B inflam inh: inconclusive; RORgamma inh: 7.9µM*

Results for Clc1ccc(OCc2cn3ccccc3n2)c2ncccc12 ?
SW480 rerep: 0%; VP16 counter: inconclusive; MCF10A rereplic: -1%; IL-1B inflam inh: -61*; RORgamma inh: 11µM*

How did Oc1ccc(C=NN=C2c3ccccc3-c3ccccc32)c(O)c1 do in these assays?
SW480 rerep: 2%; MCF10A rereplic: 17%; IL-1B inflam inh: -58*

Results for CC(C)=CCC/C(C)=C/CO/N=C1/C[C@@H](O)[C@@H](O)[C@@H]2[C@@H]3C(=O)N(C[C@@H]4CCCO4)C(=O)[C@H]3CC[C@H]12 ?
VP16 counter: -23%[10 µM]; RORgamma inh: 5%[10 µM]

Results for CNS(=O)(=O)c1cnccc1N1CCN(c2cccc(Cl)c2)CC1 ?
SW480 rerep: -3%; VP16 counter: 6%; MCF10A rereplic: -2%; IL-1B inflam inh: -18; RORgamma inh: -9%

Results for COc1ccc(C(=O)Nc2ccc(-c3ccc(NC(=O)c4ccc(OC)cc4)c(OC)c3)cc2OC)cc1 ?
SW480 rerep: -124%; VP16 counter: -1%; MCF10A rereplic: 2.3µM*; IL-1B inflam inh: 0; RORgamma inh: 12%

What do the screens show for `Cc1cc(C)c(C(=O)/C=C/c2cccs2)c(=O)[nH]1`?
SW480 rerep: -41%; VP16 counter: 6%; MCF10A rereplic: inconclusive; IL-1B inflam inh: -73*; RORgamma inh: -17%

Results for COc1ccc(Nc2cc(C)nc(NCc3ccccc3)n2)cc1 ?
SW480 rerep: -1%; VP16 counter: -12%; MCF10A rereplic: 7%; IL-1B inflam inh: -99*; RORgamma inh: 38%

Results for Cc1csc2c(N3CCN(C(=O)Nc4ccccc4)CC3)ncnc12 ?
SW480 rerep: 4%; VP16 counter: -20%; MCF10A rereplic: 24%; IL-1B inflam inh: inconclusive; RORgamma inh: inconclusive

How did Brc1ccc(CSc2ccc3nnc(-c4ccccn4)n3n2)cc1 do in these assays?
SW480 rerep: -2%; VP16 counter: 2%; MCF10A rereplic: 10%; IL-1B inflam inh: -79*; RORgamma inh: -3%

How did CC(C)=CCC/C(C)=C/CNC(=O)C[C@H]1C[C@H](C(=O)N2CCOCC2)[C@@]2(CCC3CCCC3)c3[nH]c4cc(CCC(=O)N(C)C)ccc4c3CCN2C1=O do in these assays?
SW480 rerep: inconclusive; MCF10A rereplic: 15µM*; IL-1B inflam inh: inconclusive

How did Cc1cccc(N2CN(Cc3ccco3)CNC2=S)c1C do in these assays?
SW480 rerep: 1%; VP16 counter: 11µM*; MCF10A rereplic: -3%; IL-1B inflam inh: -1; RORgamma inh: 7.1µM*

What do the screens show for `CN(Cc1ccco1)c1nc(-c2cccc(C#N)c2)nc2ccccc12`?
VP16 counter: 0%; RORgamma inh: 10%

Results for O=C(C[C@H]1CC[C@H](NC(=O)Nc2ccccc2F)[C@@H](CO)O1)NCc1ccc(-c2ccccc2)cc1 ?
IL-1B inflam inh: 3

What do the screens show for `CN(C)c1ccc(/C=C/c2ccc3ccccc3n2)cc1`?
SW480 rerep: 23µM*; VP16 counter: 2.8µM*; MCF10A rereplic: 5.2µM*; IL-1B inflam inh: 27; RORgamma inh: 4µM*

How did CCC(=O)Nc1ccc(-c2ccc(N3CCC(C)CC3)nn2)cc1 do in these assays?
SW480 rerep: -10%; VP16 counter: inconclusive; MCF10A rereplic: -2%; IL-1B inflam inh: 0; RORgamma inh: 3.5µM*

Results for C=CC(=O)c1ccc(CCCCCC)cc1 ?
VP16 counter: -25%; RORgamma inh: 1%

What do the screens show for `CN(C)CCNc1ncnc2sc(-c3ccccc3)cc12`?
SW480 rerep: 22%; VP16 counter: 1%; MCF10A rereplic: inconclusive; IL-1B inflam inh: -72*; RORgamma inh: 10%

How did COc1ccc2nc(NC(=O)C(NS(=O)(=O)c3cccc4nsnc34)C(C)C)sc2c1 (stereo unspecified) do in these assays?
SW480 rerep: -2%; VP16 counter: 11µM*; MCF10A rereplic: 2%; IL-1B inflam inh: 44; RORgamma inh: inconclusive

What do the screens show for `COc1ccc(/C=C2/SC(=O)N(CCNC(=O)C3COc4ccccc4O3)C2=O)cc1` (stereo unspecified)?
SW480 rerep: -4%; VP16 counter: 17%; MCF10A rereplic: 0%; IL-1B inflam inh: 8; RORgamma inh: inconclusive

How did COc1ccccc1CNc1cc(-c2c(C)noc2C)ncn1 do in these assays?
VP16 counter: 10%; RORgamma inh: 11%

What do the screens show for `CC(C)NC(=O)NC(=O)COC(=O)c1ncc(Cl)c(Cl)c1Cl`?
SW480 rerep: -2%; VP16 counter: 27%; MCF10A rereplic: 0%; IL-1B inflam inh: -63*; RORgamma inh: -31%

Results for Cc1cc2nc(-c3ccc(SCC(=O)Nc4ccc(S(=O)(=O)N5CCCC5)cc4)nc3)[nH]c2cc1C ?
SW480 rerep: inconclusive; VP16 counter: inconclusive; MCF10A rereplic: 21µM*; IL-1B inflam inh: 50; RORgamma inh: inconclusive

Results for COc1ccc(S(=O)(=O)N2CCOC2CNC(=O)C(=O)NCCCN2CCCC2=O)cc1OC (stereo unspecified) ?
IL-1B inflam inh: -14

Results for CC1OC(CCc2cccc(Cl)c2)Cc2[nH]c(=S)[nH]c(=O)c21 (stereo unspecified) ?
IL-1B inflam inh: 37

How did Cc1nn(-c2ccccc2)c2sc(C(=O)NC3CC3)cc12 do in these assays?
SW480 rerep: 2%; VP16 counter: 3%; MCF10A rereplic: 12µM*; IL-1B inflam inh: 7; RORgamma inh: 32%

What do the screens show for `O=C1CC(c2cccc(Oc3ccccc3)c2)NC(=O)N1` (stereo unspecified)?
SW480 rerep: -5%; VP16 counter: 8%; MCF10A rereplic: 1%; IL-1B inflam inh: 17; RORgamma inh: 23%
